The list is not random: actives were taken first. Their share in the collection is about 12%.
BAZ2B block: inhibitors of human BAZ2B bromodomain | Potency, µM (highest dose often 114 µM), for inactives: at the highest dose activity change, negative = inhibition, actives largely listed as inhibitors | hit rate 4.4% among 360,000 | Q9UIF8 | AlphaScreen BAZ2B-H3K14Ac peptide displacement; note: % is set by controls: 0 for no effect and ±100 for the full control effect; nearly all actives have a fitted effect of over 60% in size
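In this displacement format the biotinylated H3(5-23) peptide acetylated at Lys14 serves as ligand at 50 nM, with BAZ2B at 50 nM in PBS pH 7.4 containing 0.01% Tween-20. Donor and acceptor beads are 10 ug/mL final.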
JMJD2A Tudor: blocks the human JMJD2A Tudor domain. O75164. AlphaScreen JMJD2A-Tudor / H3K4me3 peptide binding. Potency, µM (doses to about 114 µM), inactives show top-dose activity change, negative = inhibition, actives largely listed as inhibitors. hit rate 4.4% among 390,000. AID 504339; note: % is set by controls: 0 for no effect and ±100 for the full control effect; nearly all actives have a fitted effect of over 50% in size
HP1b binding inh: blocks HP1-beta chromodomain binding to methylated histone tails; P83916; Potency, µM (series often up to 114 µM), for inactives: at the highest dose activity change, negative = inhibition, most hits filed as inhibitors; hit rate 0.56% among 390,000; AID 540317; AlphaScreen HP1-beta / biotin-H3K9me3 peptide binding; note: nearly all actives have a fitted effect of over 70% in size
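Compound inhibition of the preformed complex between 50 nM HP1-beta and 50 nM biotinylated H3K9me3 peptide was read by AlphaScreen. Buffer was PBS pH 7.4 with 0.01% Tween-20. Incubations ran 30 min at room temperature, with 10 ug/mL donor/acceptor beads.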
Sfp inh: inhibitors of Bacillus subtilis Sfp phosphopantetheinyl transferase; Potency, µM, inactives show largest response in the series, negative = inhibition, most hits filed as inhibitors; Q9F4F7; Biochemical Sfp PPTase activity, qHTS; AID 1490; hit rate 3.5% among 310,000;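 note: the enzyme is Sfp with the accession as filed and its product quenches rhodamine fluorescence; 0% = enzyme reaction without inhibitor and -100% = no enzyme wells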
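Reaction rates are the 30-min fluorescence difference (ex 525, em 598 nm) in wells containing 15 nM Sfp, 5 uM rhodamine-CoA and 12.5 uM BHQ-2-YbbR at pH 7.6 with 10 mM MgCl2.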
L3MBTL1 inh: blocks human L3MBTL1 | hit rate 0.66% among 230,000 | AID 485360 | Q9Y468 | Potency, µM (top dose mostly 57.1 µM), without a hit: at the highest dose activity, negative = inhibition, hits mostly inhibitors | AlphaScreen L3MBTL1–H3K9me1 peptide binding; note: % is set by controls: 0 for no effect and ±100 for the full control effect; nearly all actives have a fitted effect of over 60% in size
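L3MBTL1 (50 nM) pre-complexed 30 min with biotinylated H3(1-15)K9me1 peptide (75 nM), then compounds added for 30 min at room temperature; AlphaScreen streptavidin donor/nickel chelate acceptor beads (10 ug/mL final) read after 30 min dark incubation.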
G9a block: G9a (human) methyltransferase inhibition. Q96KQ7. G9a H3K9 monomethylation, AlphaScreen, 2 h. Potency, µM (highest dose often 102 µM), inactives show at the highest dose activity, negative = inhibition, most hits filed as inhibitors. hit rate 8.8% among 350,000. AID 504332; note: % is set by controls: 0 for no effect and ±100 for the full control effect; nearly all actives have a fitted effect of over 75% in size
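G9a (20 nM) preincubated 15 min RT with compounds, then 500 nM biotinylated H3K9 peptide and 20 uM SAM added; 2 h RT reaction. Monomethyl-H3K9 product detected by AlphaScreen with anti-H3K9me1 antibody, streptavidin donor and anti-rabbit IgG acceptor beads.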
An asterisk follows results filed as active; ? = inconclusive; / = no result shown; [ ] = another dose, or the depositor's remark. Calls come from the whole dose curve; as a rule, active = well fitted curve in the direction sought with a large enough effect; inconclusive = small, poorly fitted or top-dose-only effect, or another doubt; inactive = no such curve, though single readings can be large; an effect the other way counts as inactive or inconclusive. Potency is the fitted concentration of half-maximal effect.

SMILES	BAZ2B block	JMJD2A Tudor	HP1b binding inh	Sfp inh	L3MBTL1 inh	G9a block
O=C1C(=O)N(CCN2CCOCC2)C(c2cccnc2)/C1=C(/O)c1ccc(Cl)cc1 (stereo unspecified)	-20%	-14%	35%	12%	5%	50µM*
Cc1c(C2CC(=O)N(c3ccccc3)C2=O)[nH]n(-c2ccccc2)c1=O (stereo unspecified)	?	-22%	20%	3%	-4%	35µM*
CC1CN(C2CCN(S(=O)(=O)c3ccc(F)cc3)CC2)CC(C)O1 (stereo unspecified)	32µM*	2.8µM*	?	-5%	/	10µM*
Nc1c(N=Nc2ccccc2F)c(=O)[nH]n1-c1ccccc1	?	?	10%	-1%	-18%	-43%
CCOC(=O)C1CCCCN1Cc1cccc(OC)c1OC (stereo unspecified)	?	5.6µM*	?	?	/	11µM*
COc1ccc(/C=N/Nc2nncn2N)cc1Br	?	-22%	5%	-16%	?	/
O=S(=O)(c1ccc2[nH]c3c(c2c1)CCCC3)N1CCCCC1	25µM*	0%	47%	-7%	/	/
O=C(Cc1ccccc1Cl)Nc1cc(S(=O)(=O)N2CCOCC2)ccc1N1CCOCC1	17%	-16%	17%	/	1%	3.5µM*
CCc1ccccc1NC(=O)Cn1c(=O)n(-c2ccc(C)c(C)c2)c(=O)c2oc3ccccc3c21	-3%	2%	44%	/	/	-2%[59 µM]
CNCCNS(=O)(=O)c1cccc2cnccc12	/	/	/	0%	/	30µM*
O=C(COc1ccccc1)N(Cc1cccnc1)c1nc2c(F)cccc2s1	-7%	-10%	23%	/	/	14%[59 µM]
CCn1c(C)[n+](CC)c2ccc(C(=O)N(C)c3ccccc3)cc21	-27%	-1%	30%	-7%	4%	35µM*
O=C1C2CCCCC2C(=O)N1c1ccc(NC2CCN(Cc3ccccc3)CC2)c([N+](=O)[O-])c1 (stereo unspecified)	40µM*	45µM*	?	-9%	-1%	?
COc1ccc(C)cc1Nc1n[n+](-c2ccccc2)c(-c2cc([N+](=O)[O-])cc(OC)c2O)s1	?	?	-2%	22µM*	-7%	32µM*
Cc1ccc(CN2CCCn3nc(C(=O)NCCc4cccc(C)c4)cc3C2=O)cc1	-8%	-17%	22%	/	/	7%[59 µM]
NCCCC(=O)O	26%	6%	27%	7%	25%	2.8µM*
COc1cccc(N2CCN(C(=O)c3ccccc3SCC(=O)NCc3ccco3)CC2)c1	-38%	-36%	40%	/	-6%	-2%[12.7 µM]
COc1ccc(S(=O)(=O)Nc2cc(SCC(=O)O)c(O)c3ccccc23)cc1	40µM*	20µM*	13µM*	7.1µM*	/	2µM*
CCOc1ccc(-c2nc(C#N)c(NCC3CCCO3)o2)cc1 (stereo unspecified)	-38%	-32%	13%	-5%	/	-3%[59 µM]
COc1cc(OC)c([C@@H]2O[C@H](CO)[C@@H](O)[C@H](O)[C@H]2O)c(OC)c1	/	/	/	6%	/	/
COc1ccc([C@]23Cc4ccccc4C(O2)C2=C(O3)C(=O)c3ccccc3C2=O)cc1	?	/	/	6%	/	?
Cc1cc(N2C(=O)c3ccccc3C2=O)no1	/	-11%	/	/	/	/
COCCCN1C(=O)C(=O)/C(=C(/O)c2ccc(S(=O)(=O)N3CCCCC3)cc2)C1c1cccc(OC)c1 (stereo unspecified)	-24%	4%	37%	11%	/	45µM*
O=[N+]([O-])c1cc([N+](=O)[O-])c2c(=Nc3ccccc3)n(-c3ccccc3)n(O)c2c1	20µM*	?	?	?	-19%	35µM*
COc1cccc(CNc2ccc3c(c2)nc(C)n3C)c1OC	-26%	-18%	25%	5%	-5%	35µM*
COc1ccc(CCNC(=O)c2ccc3c(c2)N(Cc2ccccc2Cl)C(=O)c2ccccc2S3)cc1OC	0%	-14%	32%	/	/	-28%[59 µM]
COc1cc(C2CC(=O)Nc3ccc4ccccc4c32)ccc1OC(=O)C(C)C (stereo unspecified)	?	?	-6%	/	/	?
CCOC(=O)c1sc(NC(=O)Nc2ccccc2)cc1C	-29%	-21%[57.1 µM]	37%	35µM*	3%	?
Cc1ccc(S(=O)(=O)NC(=O)c2ccc(Br)o2)c(C)c1	1%	-10%	40%	14%	4%	-6%
